# Experimental data reported in the supplement of paper PMC6953052.
# In all, about 1,700 compounds were measured (“fraction of GFP-LC3-positive cells (≥5 vesicles/cell)”: median about 0.43, highest 2% from about 0.81 on). Only a selection was taken, and the highest values are over-represented in it overall.
# System: CbCln3 Δex7/8/Δex7/8 GFP-LC3 cerebellar neuronal cells
# Experiment: fraction of GFP-LC3-positive cells (≥5 vesicles/cell); higher = more autophagosome accumulation
# Method in brief: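 Wild-type or mutant CbCln3 cerebellar cells stably expressing GFP-LC3 were plated at 2 × 10^3 per well in 384-well plates and received ~50 nL of compound in DMSO by pin transfer, in duplicate, for 24 h at 33 °C. Hoechst 33342 and LysoTracker Red were added for the last 30 min, after which cells were fixed in 3.2% PFA and three fields per well were imaged at 10×. CellProfiler counted GFP-LC3 vesicles per cell, and out-of-focus images were excluded. The reported value is the fraction of cells reaching a vesicle-count cutoff of 5 or more, averaged over duplicates.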
row,Compound,fraction of GFP-LC3-positive cells
1,CC1/C=C/C=C/CC/C=C/C=C/C=C/C=C/C(O[C@@H]2O[C@H](C)[C@@H](O)[C@H](N)[C@@H]2O)CC(O)C(C(=O)O)C(O)CC(=O)CC(O)C(O)CCC(O)CC(O)CC(O)CC(=O)OC(C)C(C)C1O (stereo partly specified) [Nystatine],0.294
2,CC(=O)OCOC(=O)CN(CC(=O)OCOC(C)=O)c1ccccc1OCCOc1ccccc1N(CC(=O)OCOC(C)=O)CC(=O)OCOC(C)=O,0.851
3,CC(=O)Oc1ccccc1C(=O)Oc1ccccc1C(=O)O [Acetylsalicylsalicylic acid],0.354
4,COc1cc2nc(N3CCN(C(=O)c4ccco4)CC3)nc(N)c2cc1OC [prazocin],0.931
5,COc1cc2nc(N3CCN(C(=O)C4CCCO4)CC3)nc(N)c2cc1OC.Cl (stereo unspecified) [Terazosin hydrochloride],0.396
6,COc1cc2nc(N3CCN(C(=O)c4ccco4)CC3)nc(N)c2cc1OC.Cl [Prazosin hydrochloride],0.669
7,CCCCC/C=C\C/C=C\C=C\[C@@H](O)C/C=C\CCCC(=O)O,0.479
8,Nc1nc2[nH]nnc2c(=O)[nH]1 [Azaguanine-8],0.845
9,CCCOc1ccccc1-c1nc2[nH]nnc2c(=O)[nH]1 [zaprinast],0.222
10,Nc1nc2c(ncn2COCCO)c(=O)[nH]1 [Acyclovir],0.421
11,CN(C)CCOC(c1ccccc1)c1ccccc1.Cl [Diphenhydramine hydrochloride],0.531
12,CCCCC[C@H](O)/C=C/C=C\C/C=C\CCCCC(=O)O,0.403
13,CCCCC(CC)CNC(=N)NC(=N)NCCCCCCNC(=N)NC(=N)NCC(CC)CCCC.Cl.Cl (stereo unspecified) [Alexidine dihydrochloride],0.537
14,CCCNC(C)C(=O)Nc1ccccc1C.Cl (stereo unspecified) [Prilocaine hydrochloride],0.359
15,C=CCOc1ccccc1OCC(O)CNC(C)C.Cl (stereo unspecified) [Oxprenolol hydrochloride],0.366
16,Cl.OCCN1CCN(CC/C=C2/c3ccccc3Sc3ccc(Cl)cc32)CC1 [Zuclopenthixol hydrochloride],0.542
17,O=c1cc(-c2ccc(O)cc2)oc2cc(O)cc(O)c12 [Apigenin],0.432
18,CCCCCC(=O)/C=C/[C@H]1[C@H](O)CC(=O)[C@@H]1C/C=C\CCCC(=O)O [15-Keto-prostaglandin E2],0.471
19,NS(=O)(=O)c1cc2c(cc1Cl)N=C(CSCc1ccccc1)NS2(=O)=O [Benzthiazide],0.293
20,CS(=O)(=O)Nc1ccc([N+](=O)[O-])cc1Oc1ccccc1 [Nimesulide],0.391
21,CC(C)NC[C@H](O)c1ccc(O)c(O)c1.Cl [(-)-Isoproterenol hydrochloride],0.349
